# Measurements published in ChEMBL document CHEMBL4513216, “Probing the Open Global Health Chemical Diversity Library for Multistage-Active Starting Points for Next-Generation Antimalarials” (ACS Infect Dis, 2020).
# In all, about 69,000 compounds went through this assay and about 8,600 (12%) showed an effect of 50% or more. The sample holds strong results, similar compounds and a random draw of the others, so the mix is not that of the screen.
# System: Plasmodium berghei
# Assay: Screen against P. berghei liver stage (PbLuc), transformed with Luciferase, at 10uM
# Type: functional, HepG2
# Conditions: tested at 10 uM
row,SMILES,INHIBITION
1,COc1ccc(CN2CCN(c3ncc(Cl)cn3)CC2)cc1,11.8%
2,CO[C@@H]1CCN(S(=O)(=O)c2cccnc2)[C@@H]2CN(CC3CC3)C[C@@H]21,53.2%
3,CN(Cc1ccco1)Cc1ccccc1CNC(=O)c1csnn1,46.4%
4,O=C(COC1CCCC1)NC(C(=O)Nc1cc[nH]n1)c1ccccc1 (stereo unspecified),62.6%
5,O=C(C1CCOCC1)N1CC[C@H](O)[C@@H]1Cc1cccnc1,37.6%
6,O=S(=O)(Cc1ccc(Br)cc1)NCCO,28.5%
7,CN1CCC(CNC(=O)NCc2ccc(F)cc2)CC1,-33%
8,Cc1noc(C)c1CN1C[C@H](C)[C@]2(CCN(Cc3cccnc3)C2=O)C1,13.7%
9,Cc1nc(NC(=O)c2c(-n3cnnn3)sc(C)c2C)sc1C,92.5%
10,CC(NS(C)(=O)=O)C(=O)N1CCCN(Cc2cscn2)CC1 (stereo unspecified),48.9%
11,O=C([C@H]1CCCO1)N1Cc2nccn2CC(COc2cccnc2)C1 (stereo partly specified),-30%
12,O=C(NCCC(=O)N1CCCc2ccccc21)c1ccc(F)cc1F,11.6%
13,Cc1ccc(-n2nc3n(c2=O)CCN(C(=O)c2ccc(Cl)cc2)C3)cc1,15.9%
14,O=C(Nc1ccccc1)N1CCC(n2cc3[nH]cccc-3c2=O)CC1,32%
15,Cc1ccsc1C(=O)N1C[C@@H]2CN(Cc3ccoc3)CCO[C@@H]2C1,2.27%
16,COc1ccc(C2(NC(=O)CCn3cncn3)CCCCC2)cc1,62.6%
17,O=C(NCc1ccc(F)cc1)NCC1(N2CCOCC2)CCSC1 (stereo unspecified),40.5%
18,CN(C)C(=O)CNC(=O)c1ccc2ccc(N(C)CC3CC3)n2c1,26%
19,Cc1nc(CN(C)C2CCN(CCn3cc(C#N)cn3)C2)no1 (stereo unspecified),53.9%
20,COC[C@@H]1CN(C)C(=O)[C@@H]2CCN(Cc3ccco3)CC[C@H]12,54.1%
21,Clc1ccc(Cc2nc(CNCCn3cccn3)cs2)cc1,16.6%
22,Cc1cccc(CS(=O)(=O)CC(O)Cn2cccn2)c1 (stereo unspecified),15.5%
23,N#CC1(C(=O)NCc2ccc(F)cc2)CCCC1,-22.1%
24,O=C(CCN1CCN(c2ccc3nncn3n2)CC1)N1CCCCC1,-19.9%

row,SMILES,INHIBITION
1,COc1cc(Cl)cc(CN2CCCC(N3CCCC3)C2)c1OC (stereo unspecified),77.6%
2,CCC(CNC(=O)c1c(C)nn(C)c1OC)Oc1ccccc1 (stereo unspecified),73.5%
3,Cc1csc(CCNC(=O)N2CCC(NC(=O)OC(C)(C)C)CC2)n1,13.3%
4,O=C1CCCN1Cc1nnc2n1CCN(Cc1ccoc1)CC2,33.2%
5,CN1CC[C@H](N(Cc2ccccc2)Cc2ccccc2)C[C@H](O)C1,32.1%
6,CN(C)C(=O)CCCS(=O)(=O)Cc1cc(Cl)c2c(c1)OCCO2,31.9%
7,CN(C)c1cc(C(=O)N2CCCCC2CNS(C)(=O)=O)ccn1 (stereo unspecified),-8.11%
8,CN(C)C(=O)c1cc(-c2ccccc2)[nH]n1,-35%
9,CN(C)[C@@H]1CCN(C(=O)NC2CCCC2)[C@H]1Cc1ccncc1,23.3%
10,O=C(c1cnc(Cc2c(Cl)cccc2Cl)nc1O)N1CCNCC1,43.9%
11,CC(CN1CCOCC1)NC(=O)c1cc(Cl)c2c(c1)OCCO2 (stereo unspecified),-23.7%
12,Cc1ccccc1CNC(=O)N1C[C@@H]2C[C@H](C(=O)N(C)C)[C@H](C1)O2,5.63%
13,Cc1cc(C(F)(F)F)nn1C(C)C(=O)NN1CCOCC1 (stereo unspecified),-4.12%
14,O=S1(=O)NCC2(CCCN(Cc3cccnc3)C2)Oc2ncccc21 (stereo unspecified),40.8%
15,Cc1ccc(NC(=O)c2n[nH]c(-n3cnnc3)n2)cc1,-5.59%
16,O=C(NCC(=O)N1CCCc2ccccc21)c1c(O)cc(F)cc1F,80.6%
17,CCc1ccc(C2CC(=O)Nc3c2c(=O)n(C)c2ncnn32)cc1 (stereo unspecified),0.207%
18,COCCC(=O)N1CCCC2(CCN(c3ccccc3)C2=O)C1 (stereo unspecified),-3.58%
19,CN1C(=O)C2(CCN(S(=O)(=O)C3CC3)CC2)c2ccccc21,-3.51%
20,NCCC(=O)NCC1(O)CCCN(c2ccnc3cccnc23)C1 (stereo unspecified),29.4%
21,COc1cc(C)nc(N2CCN(C(=O)COCC3CC3)CC2)n1,23.295%
22,COc1cccc(CN2CCCCCC2c2cccs2)c1O (stereo unspecified),33.2%
23,CC(C)CCN1C[C@@H]2C[C@H](C(=O)Nc3cccnc3)[C@H](C1)O2,41.6%
24,CCn1nc(C)c(CCNC(=O)C2CCCN(C3CCCC3)C2)c1C (stereo unspecified),-23.4%

row,SMILES,INHIBITION
1,Cn1cc(C(O)CNC(=O)c2ccc(F)cc2Cl)cn1 (stereo unspecified),51.6%
2,COCC(=O)N1C[C@@H](OCc2ccncc2)[C@@H]2OCCC[C@@H]21,35.8%
3,O=C1CCC(c2ccc(Cl)cc2)=NN1CN1CCCCCC1,-52.7%
4,Cc1n[nH]c(C)c1-c1nccnc1CC1CCCN(C)C1 (stereo unspecified),23.2%
5,CCc1ccccc1-c1cc(OC)nc(N)n1,35%
6,Cc1cc(C)n(C2CCCN(C(=O)CCOc3ccccc3F)C2)n1 (stereo unspecified),-11.4%
7,CCNc1ncc(CN2C[C@@H]3CC[C@H]2CN(C(=O)C2CCC2)C3)cn1,60.4%
8,Cc1cc(N(C)CCCn2cccn2)nc(N)n1,75.2%
9,Cn1c2c(c(=O)n1C)CN(C(=O)c1cccc(F)c1)CCC2,46.6%
10,COc1ccc(CC(=O)NCCCc2nnc3nc(C)cc(C)n23)cc1,52.7%
11,CCCc1cc(C(=O)N[C@@H](CO)[C@@H](O)c2ccccc2)n(C)n1,20.3%
12,CC(C)N1CC[C@H](c2nc3ccc(C(F)(F)F)cc3[nH]2)C1,30.3%
13,O=C(NCCNS(=O)(=O)c1ccc(C(F)(F)F)cc1)c1ccoc1,0.266%
14,O=C(CC1CCCC1)N1CCC(c2cc3ncccc3c(O)n2)CC1,-2.11%
15,Cc1noc(C)c1-c1cncc(C2CCCN2Cc2ncc[nH]2)n1 (stereo unspecified),47.2%
16,Cn1cccc1C(=O)N1CCCC2(CCN(CCN3CCCC3)C2=O)C1 (stereo unspecified),-14.9%
17,N#Cc1cc2c(=O)n(CC(O)Cc3ccccc3)ccc2[nH]c1=O (stereo unspecified),25.9%
18,COc1ccc(OC)c(CCNC(=O)CCC2CCCO2)c1 (stereo unspecified),38.3%
19,Cc1cnc(NC(=O)N2CCCCCC2)s1,-9.54%
20,Cc1ccnn1CCNC(=O)C1CCN(S(=O)(=O)c2ccc(F)cc2)C1 (stereo unspecified),41.2%
21,CC(NC(=O)CCn1cccn1)c1cn(-c2ccccc2)nn1 (stereo unspecified),-15.5%
22,CCCC(=O)NC1CCN(c2ccccc2S(=O)(=O)CC)CC1,58.5%
23,Cc1cc(CN2CCN(c3ccc4nncn4n3)C(C)C2)on1 (stereo unspecified),26.5%
